Legend:
[1] = molecular target: Casein kinase I isoform gamma-2 (Homo sapiens) (UniProt P78368); settings: at 1 µM
[2] = molecular target: Casein kinase I isoform gamma-3 (Homo sapiens) (UniProt Q9Y6M4); settings: at 0.1 µM
[3] = molecular target: Casein kinase I isoform gamma-3 (Homo sapiens) (UniProt Q9Y6M4); settings: at 1 µM
[4] = molecular target: Cyclin-dependent kinase 1 (Homo sapiens) (UniProt P06493); settings: at 0.1 µM
[5] = molecular target: Cyclin-dependent kinase 1 (Homo sapiens) (UniProt P06493); settings: at 1 µM
[6] = molecular target: Cyclin-dependent kinase 2 (Homo sapiens) (UniProt P24941); settings: at 0.1 µM
[7] = molecular target: Cyclin-dependent kinase 2 (Homo sapiens) (UniProt P24941); settings: at 1 µM
[8] = molecular target: Cyclin-dependent kinase 2 (Homo sapiens) (UniProt P24941); settings: at 0.1 µM; remark: listed apart in the source
[9] = molecular target: Cyclin-dependent kinase 2 (Homo sapiens) (UniProt P24941); settings: at 1 µM; remark: listed apart in the source
[10] = molecular target: T1, CDK3/Cyclin E (Homo sapiens) (UniProt P24864+Q00526); settings: at 0.1 µM
T1 sequence (P24864 whole entry, looked up): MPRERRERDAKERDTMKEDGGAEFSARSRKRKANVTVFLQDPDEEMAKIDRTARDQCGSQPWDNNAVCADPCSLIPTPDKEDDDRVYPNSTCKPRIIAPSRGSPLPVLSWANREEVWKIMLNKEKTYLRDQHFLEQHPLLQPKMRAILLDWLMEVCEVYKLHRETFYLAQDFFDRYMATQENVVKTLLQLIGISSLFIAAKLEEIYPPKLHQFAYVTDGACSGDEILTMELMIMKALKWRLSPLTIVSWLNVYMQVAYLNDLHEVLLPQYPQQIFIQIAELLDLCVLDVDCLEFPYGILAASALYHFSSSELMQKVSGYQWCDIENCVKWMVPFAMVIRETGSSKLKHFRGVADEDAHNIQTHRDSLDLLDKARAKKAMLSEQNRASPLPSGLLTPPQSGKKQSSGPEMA
T1 sequence (Q00526 whole entry, looked up): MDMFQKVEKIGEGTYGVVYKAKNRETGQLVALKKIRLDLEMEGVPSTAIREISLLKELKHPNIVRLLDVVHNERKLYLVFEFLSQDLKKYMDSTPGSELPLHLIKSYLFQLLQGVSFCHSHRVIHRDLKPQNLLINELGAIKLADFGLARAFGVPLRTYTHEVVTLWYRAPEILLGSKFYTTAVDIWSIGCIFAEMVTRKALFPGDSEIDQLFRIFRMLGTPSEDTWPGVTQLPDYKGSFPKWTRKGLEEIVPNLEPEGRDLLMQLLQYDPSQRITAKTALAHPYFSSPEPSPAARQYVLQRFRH

[11] = molecular target: T1, CDK3/Cyclin E (Homo sapiens); settings: at 1 µM
[12] = molecular target: Cyclin-dependent kinase 4 (Homo sapiens) (UniProt P11802); settings: at 0.1 µM
Sequence of Cyclin-dependent kinase 4 (Homo sapiens) (P11802 whole entry): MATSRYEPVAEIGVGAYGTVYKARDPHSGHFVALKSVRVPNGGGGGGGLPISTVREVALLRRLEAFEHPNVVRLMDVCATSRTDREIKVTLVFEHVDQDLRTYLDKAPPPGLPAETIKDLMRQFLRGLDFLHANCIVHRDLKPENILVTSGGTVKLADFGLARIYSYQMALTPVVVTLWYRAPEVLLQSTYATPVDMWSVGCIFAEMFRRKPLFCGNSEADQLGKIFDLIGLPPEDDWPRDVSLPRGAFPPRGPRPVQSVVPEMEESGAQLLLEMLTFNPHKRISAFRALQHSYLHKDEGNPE

[13] = molecular target: Cyclin-dependent kinase 4 (Homo sapiens) (UniProt P11802); settings: at 1 µM
[14] = molecular target: Cyclin-dependent kinase 5 (Homo sapiens) (UniProt Q00535); settings: at 0.1 µM
Sequence of Cyclin-dependent kinase 5 (Homo sapiens) (Q00535 whole entry, looked up): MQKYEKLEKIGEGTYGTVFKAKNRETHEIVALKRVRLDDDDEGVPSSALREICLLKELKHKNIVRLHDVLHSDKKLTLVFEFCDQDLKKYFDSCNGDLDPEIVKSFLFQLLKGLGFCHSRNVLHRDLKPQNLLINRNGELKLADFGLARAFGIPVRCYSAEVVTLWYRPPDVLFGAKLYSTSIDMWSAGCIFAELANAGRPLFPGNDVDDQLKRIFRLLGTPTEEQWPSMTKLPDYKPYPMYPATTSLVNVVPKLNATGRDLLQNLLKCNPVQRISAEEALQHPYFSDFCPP

[15] = molecular target: Cyclin-dependent kinase 5 (Homo sapiens) (UniProt Q00535); settings: at 1 µM
[16] = molecular target: Cyclin-dependent kinase 6 (Homo sapiens) (UniProt Q00534); settings: at 0.1 µM
Sequence of Cyclin-dependent kinase 6 (Homo sapiens) (Q00534 whole entry): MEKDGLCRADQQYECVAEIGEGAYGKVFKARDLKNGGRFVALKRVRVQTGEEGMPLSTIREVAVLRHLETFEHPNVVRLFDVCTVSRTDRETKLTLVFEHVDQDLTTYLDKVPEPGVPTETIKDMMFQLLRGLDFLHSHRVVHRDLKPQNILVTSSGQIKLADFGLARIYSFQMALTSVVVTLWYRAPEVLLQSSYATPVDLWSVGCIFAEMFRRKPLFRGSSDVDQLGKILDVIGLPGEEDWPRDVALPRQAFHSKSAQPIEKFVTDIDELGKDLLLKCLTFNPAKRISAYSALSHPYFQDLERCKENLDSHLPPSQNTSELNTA

[17] = molecular target: Cyclin-dependent kinase 6 (Homo sapiens) (UniProt Q00534); settings: at 1 µM
[18] = molecular target: Dual specificity protein kinase CLK2 (Homo sapiens) (UniProt P49760); settings: at 0.1 µM
Sequence of Dual specificity protein kinase CLK2 (Homo sapiens) (P49760 whole entry, looked up): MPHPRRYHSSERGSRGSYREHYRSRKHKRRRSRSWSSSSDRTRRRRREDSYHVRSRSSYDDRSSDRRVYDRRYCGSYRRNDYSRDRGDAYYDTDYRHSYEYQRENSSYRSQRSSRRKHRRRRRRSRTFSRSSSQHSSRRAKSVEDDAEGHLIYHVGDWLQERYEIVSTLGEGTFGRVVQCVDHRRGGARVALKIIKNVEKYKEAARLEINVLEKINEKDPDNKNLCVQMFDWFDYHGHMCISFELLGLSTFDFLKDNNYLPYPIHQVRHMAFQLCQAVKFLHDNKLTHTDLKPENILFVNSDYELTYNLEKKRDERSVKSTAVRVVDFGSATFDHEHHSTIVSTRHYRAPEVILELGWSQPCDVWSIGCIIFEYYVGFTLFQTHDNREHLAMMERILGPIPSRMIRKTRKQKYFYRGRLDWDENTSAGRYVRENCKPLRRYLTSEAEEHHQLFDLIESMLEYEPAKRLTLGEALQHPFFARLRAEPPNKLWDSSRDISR

[19] = molecular target: Dual specificity protein kinase CLK2 (Homo sapiens) (UniProt P49760); settings: at 1 µM
[20] = molecular target: Dual specificity protein kinase CLK3 (Homo sapiens) (UniProt P49761); settings: at 0.1 µM
Sequence of Dual specificity protein kinase CLK3 (Homo sapiens) (P49761 whole entry, looked up): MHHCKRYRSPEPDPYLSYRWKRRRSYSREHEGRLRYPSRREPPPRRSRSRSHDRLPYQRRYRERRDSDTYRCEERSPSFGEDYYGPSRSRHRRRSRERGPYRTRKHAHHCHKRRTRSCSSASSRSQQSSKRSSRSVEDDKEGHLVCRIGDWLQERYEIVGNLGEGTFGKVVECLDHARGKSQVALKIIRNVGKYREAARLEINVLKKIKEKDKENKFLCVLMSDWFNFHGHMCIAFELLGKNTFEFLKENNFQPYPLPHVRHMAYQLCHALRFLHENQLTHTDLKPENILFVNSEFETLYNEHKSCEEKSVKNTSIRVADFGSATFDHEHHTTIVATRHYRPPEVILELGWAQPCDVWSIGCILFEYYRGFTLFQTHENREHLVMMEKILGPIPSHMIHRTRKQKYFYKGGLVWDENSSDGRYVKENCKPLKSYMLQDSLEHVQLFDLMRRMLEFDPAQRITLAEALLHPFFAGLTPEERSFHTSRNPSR

Sequence of Casein kinase I isoform gamma-3 (Homo sapiens) (Q9Y6M4 whole entry, looked up, canonical isoform): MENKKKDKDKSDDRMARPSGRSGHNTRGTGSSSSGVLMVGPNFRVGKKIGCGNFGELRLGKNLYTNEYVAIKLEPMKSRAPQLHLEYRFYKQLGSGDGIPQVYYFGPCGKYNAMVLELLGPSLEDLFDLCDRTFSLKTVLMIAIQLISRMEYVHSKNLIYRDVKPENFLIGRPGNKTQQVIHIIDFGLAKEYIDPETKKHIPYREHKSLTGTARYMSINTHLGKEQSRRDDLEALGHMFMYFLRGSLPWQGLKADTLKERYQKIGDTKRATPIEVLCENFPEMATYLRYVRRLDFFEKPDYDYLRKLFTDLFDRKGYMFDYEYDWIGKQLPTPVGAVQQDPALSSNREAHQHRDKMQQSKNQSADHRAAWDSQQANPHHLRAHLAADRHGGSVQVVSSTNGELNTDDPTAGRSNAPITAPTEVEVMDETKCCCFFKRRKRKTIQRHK
Sequence of Cyclin-dependent kinase 1 (Homo sapiens) (P06493 whole entry, looked up): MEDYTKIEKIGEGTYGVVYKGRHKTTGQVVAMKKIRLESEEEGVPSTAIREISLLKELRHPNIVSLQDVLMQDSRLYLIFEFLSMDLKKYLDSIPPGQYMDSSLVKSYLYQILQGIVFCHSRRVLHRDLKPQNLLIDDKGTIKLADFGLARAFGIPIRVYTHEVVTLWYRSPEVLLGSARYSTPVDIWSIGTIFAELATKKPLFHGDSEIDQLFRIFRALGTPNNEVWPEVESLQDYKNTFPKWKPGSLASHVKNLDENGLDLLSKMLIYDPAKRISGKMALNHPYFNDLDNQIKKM
Sequence of Casein kinase I isoform gamma-2 (Homo sapiens) (P78368 whole entry, looked up, canonical isoform): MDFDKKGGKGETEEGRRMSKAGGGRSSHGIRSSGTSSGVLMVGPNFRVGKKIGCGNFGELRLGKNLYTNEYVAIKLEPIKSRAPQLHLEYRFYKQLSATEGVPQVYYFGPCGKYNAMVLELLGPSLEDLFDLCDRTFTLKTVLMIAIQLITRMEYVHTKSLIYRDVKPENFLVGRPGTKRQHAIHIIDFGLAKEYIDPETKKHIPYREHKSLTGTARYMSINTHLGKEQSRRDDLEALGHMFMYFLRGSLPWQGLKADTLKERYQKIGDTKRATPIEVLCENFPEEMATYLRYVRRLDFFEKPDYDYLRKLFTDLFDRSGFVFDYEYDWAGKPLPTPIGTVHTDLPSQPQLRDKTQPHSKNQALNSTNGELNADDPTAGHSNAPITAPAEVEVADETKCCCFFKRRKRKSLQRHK

## CS(=O)(=O)Nc1cccc(-c2ccc3c(NC(=O)C4CC4)n[nH]c3c2)c1
[1]
  inhibition: 0.91%
[2]
  inhibition: 0.37%
[3]
  inhibition: 1.22%
[4]
  inhibition: 1.04%
[5]
  inhibition: 3.4%
[6]
  inhibition: 1.58%
[7]
  inhibition: 6.73%
[8]
  inhibition: 1.31%
[9]
  inhibition: 4.6%
[10]
  inhibition: 2.08%
[11]
  inhibition: 3.8%
[12]
  inhibition: 0.3%
[13]
  inhibition: 2.88%
[14]
  inhibition: 0.92%
[15]
  inhibition: 2.86%
[16]
  inhibition: -5.62%
[17]
  inhibition: 6.33%
[18]
  inhibition: 2.8%
[19]
  inhibition: 3.81%
[20]
  inhibition: -0.87%

## CN(C)C(=O)O[C@@H]1CN[C@@H](C#Cc2cc3ncnc(Nc4ccc(OCc5cccc(F)c5)c(Cl)c4)c3s2)C1
[1]
  inhibition: 5.93%
[2]
  inhibition: 0.73%
[3]
  inhibition: 5.49%
[4]
  inhibition: 0.38%
[5]
  inhibition: 0.19%
[6]
  inhibition: 0.82%
[7]
  inhibition: 7.43%
[8]
  inhibition: 0.72%
[9]
  inhibition: 1.06%
[10]
  inhibition: 3.66%
[11]
  inhibition: -1.66%
[12]
  inhibition: 2.09%
[13]
  inhibition: 1.46%
[14]
  inhibition: 0.54%
[15]
  inhibition: 1.24%
[16]
  inhibition: -6.37%
[17]
  inhibition: 0.91%
[18]
  inhibition: 0.95%
[19]
  inhibition: -0.08%
[20]
  inhibition: -0.16%

## NC(=O)c1sc(-n2cnc3ccccc32)cc1OCc1ccccc1Br
[1]
  inhibition: 5.04%
[2]
  inhibition: 2.52%
[3]
  inhibition: 3.56%
[4]
  inhibition: 4.32%
[5]
  inhibition: 6.19%
[6]
  inhibition: 7.43%
[7]
  inhibition: 5.68%
[8]
  inhibition: 4.88%
[9]
  inhibition: 8.08%
[10]
  inhibition: -2.25%
[11]
  inhibition: 0.26%
[12]
  inhibition: 6.61%
[13]
  inhibition: 8.04%
[14]
  inhibition: 3.59%
[15]
  inhibition: 8.58%
[16]
  inhibition: -3.6%
[17]
  inhibition: -1.95%
[18]
  inhibition: 1.89%
[19]
  inhibition: 5.2%
[20]
  inhibition: 0.83%

## Cc1cc(O)cc(C)c1/C=C/c1cncc(C(=O)N(C)C)c1
[1]
  inhibition: 3.24%
[2]
  inhibition: 0.86%
[3]
  inhibition: -0.84%
[4]
  inhibition: 1.02%
[5]
  inhibition: 5.98%
[6]
  inhibition: 2.51%
[7]
  inhibition: 0.67%
[8]
  inhibition: 1.36%
[9]
  inhibition: 4.91%
[10]
  inhibition: 1.4%
[11]
  inhibition: 0.31%
[12]
  inhibition: 2.02%
[13]
  inhibition: 5.17%
[14]
  inhibition: 1.19%
[15]
  inhibition: 4.55%
[16]
  inhibition: -1.04%
[17]
  inhibition: 3.9%
[18]
  inhibition: 2.35%
[19]
  inhibition: 2.69%
[20]
  inhibition: -0.01%

## COc1cc(Nc2nccc(-c3cnn4ncccc34)n2)cc(OC)c1
[1]
  inhibition: 39.3%
[2]
  inhibition: 3.02%
[3]
  inhibition: 34.9%
[4]
  inhibition: 69.1%
[5]
  inhibition: 91.3%
[6]
  inhibition: 54.5%
[7]
  inhibition: 110%
[8]
  inhibition: 63.6%
[9]
  inhibition: 90%
[10]
  inhibition: 34.6%
[11]
  inhibition: 74.3%
[12]
  inhibition: 44.9%
[13]
  inhibition: 78.5%
[14]
  inhibition: 63%
[15]
  inhibition: 90.1%
[16]
  inhibition: 24.9%
[17]
  inhibition: 76.1%
[18]
  inhibition: 99.2%
[19]
  inhibition: 99.9%
[20]
  inhibition: 36.5%

## Nc1nccc(-c2c(-c3ccc(F)cc3)nn3cc(C(F)(F)F)ccc23)n1
[1]
  inhibition: 1.13%
[2]
  inhibition: 0.79%
[3]
  inhibition: 1.7%
[4]
  inhibition: 1.22%
[5]
  inhibition: 0.47%
[6]
  inhibition: -0.36%
[7]
  inhibition: -2.27%
[8]
  inhibition: -0.77%
[9]
  inhibition: 0.2%
[10]
  inhibition: -0.58%
[11]
  inhibition: -2.57%
[12]
  inhibition: 0.37%
[13]
  inhibition: 1.03%
[14]
  inhibition: 0.43%
[15]
  inhibition: -0.54%
[16]
  inhibition: -0.93%
[17]
  inhibition: -0.06%
[18]
  inhibition: 1.36%
[19]
  inhibition: -2.43%
[20]
  inhibition: -0.16%

## Cc1ccc(NC(=O)CC2CC2)cc1-c1ccc(C(=O)NCC2CC2)cc1
[1]
  inhibition: 2.91%
[2]
  inhibition: 0.5%
[3]
  inhibition: 2.08%
[4]
  inhibition: -0.23%
[5]
  inhibition: 0.76%
[6]
  inhibition: -1.15%
[7]
  inhibition: -1.13%
[8]
  inhibition: 1.18%
[9]
  inhibition: 2.92%
[10]
  inhibition: 1.73%
[11]
  inhibition: -2.46%
[12]
  inhibition: 1.69%
[13]
  inhibition: 2.18%
[14]
  inhibition: 0.04%
[15]
  inhibition: 0.76%
[16]
  inhibition: 1.72%
[17]
  inhibition: 1.87%
[18]
  inhibition: 0.47%
[19]
  inhibition: 0.08%
[20]
  inhibition: 1.44%

## c1ccc(Nc2ncc(-c3ccccc3)o2)cc1
[1]
  inhibition: 5.31%
[2]
  inhibition: 4.05%
[3]
  inhibition: 4.99%
[4]
  inhibition: 2.77%
[5]
  inhibition: 4.54%
[6]
  inhibition: 3.79%
[7]
  inhibition: 10.5%
[8]
  inhibition: 3.46%
[9]
  inhibition: 12.3%
[10]
  inhibition: 0.23%
[11]
  inhibition: 5.78%
[12]
  inhibition: 3.04%
[13]
  inhibition: 11.5%
[14]
  inhibition: 2.22%
[15]
  inhibition: 10.4%
[16]
  inhibition: 2.71%
[17]
  inhibition: 21.7%
[18]
  inhibition: 0.96%
[19]
  inhibition: 3.74%
[20]
  inhibition: -0.17%

## COc1cc(/C=N/Nc2ncnc3c2cnn3C(C)C)ccc1O
[1]
  inhibition: 0.8%
[2]
  inhibition: 1.47%
[3]
  inhibition: 2.79%
[4]
  inhibition: 11.8%
[5]
  inhibition: 47.9%
[6]
  inhibition: 7.48%
[7]
  inhibition: 46.5%
[8]
  inhibition: 6.02%
[9]
  inhibition: 32.4%
[10]
  inhibition: 6.53%
[11]
  inhibition: 27.6%
[12]
  inhibition: 3.37%
[13]
  inhibition: 18.7%
[14]
  inhibition: 10.4%
[15]
  inhibition: 46.2%
[16]
  inhibition: -4.82%
[17]
  inhibition: 9.96%
[18]
  inhibition: 3.4%
[19]
  inhibition: 23.2%
[20]
  inhibition: 5.21%

## CN(c1ccc(NC(=O)Nc2ccc(OC(F)(F)F)cc2)cc1)c1ccnc(Nc2cccc(S(N)(=O)=O)c2)n1
[1]
  inhibition: 2.66%
[2]
  inhibition: 1.74%
[3]
  inhibition: 2.37%
[4]
  inhibition: -0.1%
[5]
  inhibition: 5.09%
[6]
  inhibition: 0.55%
[7]
  inhibition: 14.4%
[8]
  inhibition: 1.2%
[9]
  inhibition: 7.47%
[10]
  inhibition: -0.62%
[11]
  inhibition: 3.98%
[12]
  inhibition: 0.85%
[13]
  inhibition: 6.76%
[14]
  inhibition: 0.45%
[15]
  inhibition: 5.8%
[16]
  inhibition: 2.09%
[17]
  inhibition: 27.4%
[18]
  inhibition: 1.61%
[19]
  inhibition: -2.84%
[20]
  inhibition: 0.59%

## NS(=O)(=O)c1ccc(-c2cc3ccncc3cc2OCc2ccccc2)cc1
[1]
  inhibition: 3.43%
[2]
  inhibition: 1.53%
[3]
  inhibition: 4.76%
[4]
  inhibition: -0.03%
[5]
  inhibition: 0.11%
[6]
  inhibition: 1.51%
[7]
  inhibition: 2.11%
[8]
  inhibition: 1.41%
[9]
  inhibition: 1.57%
[10]
  inhibition: 4.12%
[11]
  inhibition: -0.11%
[12]
  inhibition: 2.12%
[13]
  inhibition: 0.84%
[14]
  inhibition: -0.11%
[15]
  inhibition: -1.18%
[16]
  inhibition: 3.37%
[17]
  inhibition: 2.89%
[18]
  inhibition: 0.98%
[19]
  inhibition: 2.04%
[20]
  inhibition: 1.44%

## CCS(=O)(=O)c1ccc(OC)c(Nc2ncc(-c3cccc(OC)c3)o2)c1
[1]
  inhibition: 3.73%
[2]
  inhibition: 3.1%
[3]
  inhibition: 5.62%
[4]
  inhibition: -0.89%
[5]
  inhibition: 2.51%
[6]
  inhibition: 1.38%
[7]
  inhibition: 5.48%
[8]
  inhibition: 2.62%
[9]
  inhibition: 7.35%
[10]
  inhibition: 0.48%
[11]
  inhibition: 3.18%
[12]
  inhibition: 1.8%
[13]
  inhibition: 3.35%
[14]
  inhibition: 0.02%
[15]
  inhibition: 1.71%
[16]
  inhibition: 3.87%
[17]
  inhibition: 5.07%
[18]
  inhibition: 34.8%
[19]
  inhibition: 86%
[20]
  inhibition: 2.36%

## COc1cccc(-n2nc(C)c3c(N/N=C(\C)c4ccncc4)ncnc32)c1
[1]
  inhibition: 0.28%
[2]
  inhibition: -0.15%
[3]
  inhibition: -0.59%
[4]
  inhibition: 0.65%
[5]
  inhibition: 2.77%
[6]
  inhibition: 1.78%
[7]
  inhibition: 7.56%
[8]
  inhibition: 1.09%
[9]
  inhibition: 2.33%
[10]
  inhibition: -0.92%
[11]
  inhibition: -0.83%
[12]
  inhibition: 0.53%
[13]
  inhibition: 2.41%
[14]
  inhibition: 0.97%
[15]
  inhibition: 5.69%
[16]
  inhibition: -2.27%
[17]
  inhibition: 0.77%
[18]
  inhibition: -2.05%
[19]
  inhibition: 0.8%
[20]
  inhibition: -1.02%

## Cc1ccc(Nc2ccnc(Nc3cccc(C(N)=O)c3)n2)cc1O
[1]
  inhibition: 0.87%
[2]
  inhibition: -2.96%
[3]
  inhibition: 0.07%
[4]
  inhibition: -3.61%
[5]
  inhibition: 1.29%
[6]
  inhibition: -0.93%
[7]
  inhibition: 16.1%
[8]
  inhibition: -0.2%
[9]
  inhibition: 7.62%
[10]
  inhibition: 1.92%
[11]
  inhibition: 4.71%
[12]
  inhibition: -2.5%
[13]
  inhibition: 1.32%
[14]
  inhibition: -3.13%
[15]
  inhibition: 1.46%
[16]
  inhibition: -1.97%
[17]
  inhibition: -0.13%
[18]
  inhibition: 1.32%
[19]
  inhibition: 6.94%
[20]
  inhibition: -0.76%
